Laboratory results published in PubChem BioAssay (NCATS).
Results filed as inconclusive are left out. Where a call stands in place of a potency, no number is given. The source made the active and inactive calls. The call rests on the fitted dose curve; in most records, active means well fitted cell-killing curve with a large enough effect; inconclusive means small, poorly fitted or top-dose-only effect; inactive means flat fitted curve, though single readings scatter. Peptide text beside a SMILES is read from it.

Test: Cell Viability - LYMP2-025 (AID 976)
Conditions: LYMP2-025 lymphoblastoid cell viability; series mostly up to 92.2 µM
Excerpt: NIH Chemical Genomics Center [NCGC]
NIH Molecular Libraries Screening Centers Network [MLSCN]
National Institutes of Environmental Health Sciences [NIEHS]
National Toxicology Program [NTP]
We have developed a 1536-well cell-based assay for quantitative high throughput screening (qHTS) against a number of cell lines to determine in vitro cytotoxicity of small molecules. This particular assay uses a human lymphoblastoid cell line (LYMP2-025) purchased from Coriell Institute for Medical Research.
NCGC Assay Protocol Summary:
The CellTiter-Glo luminescent cell viability assay (Promega) is a homogeneous method to measure the number of viable cells in culture. The end point readout of this assay is based on quantitation of intracellular ATP, an indicator of metabolic activity, using the luciferase reaction. Luciferase catalyzes the oxidation of beetle Luciferin to oxyluciferin and light in the presence of ATP. The luminescent signal is proportional to amount of ATP present.
Using the CellTiter-Glo luminescent cell viability assay, the amount of cellular ATP was measured in the lymphoblastoid cell line with complete culture medium following compound treatment for 24 hours. The assay was performed in opaque white Kalypsys 1536-well plates. In the screen, tetraoctylammonium bromide was used as positive control. Library compounds were measured for their ability to cause acute toxicity in the cell line, as reflected by a decrease in intracellular ATP levels, in a concentration-dependent manner. […] AC50 values were determined from concentration-response data modeled with the standard Hill equation.
qHTS protocol for CellTiter Glo lymphoblastoid cellular assay
[Step] [Parameter] [Value] [Description]
1. Reagent; 5 uL; 2500 lymphoblastoid cells/well
2. Time; 5 hr; 37 C incubation
4. Controls; 23 nL; Tetraoctylammonium bromide 6.4pM to 92 uM
5. Time; 24 hr; 37 C incubation
6. Reagent; 5 uL; CellTiter Glo reagent
7. Time; 30 min; Room Temperature
8. Detection; Luminescence; Viewlux plate reader
Keywords: cell viability, cytotoxicity, lymphoblastoid cell line, luminescence, NTPHTS, NTPHTS_NCGC, NIEHS, DSSTox, MLSMR, MLSCN, NIH Roadmap, qHTS, NCGC
Potency means the concentration at half of the fitted maximal effect.

| Compound | Potency |
| --- | --- |
| c1ccc2[nH]c(-c3cscn3)nc2c1 | inactive |
| NS(=O)(=O)c1cc(C(=O)O)c(NCc2ccco2)cc1Cl | inactive |
| Nc1ccc(S(N)(=O)=O)cc1 | inactive |
| COC(=O)[C@H](Cc1ccccc1)NC(=O)[C@@H](N)CC(=O)O (H-Asp-Phe-OMe) | inactive |
| CS(=O)(=O)OCCCCOS(C)(=O)=O | inactive |
| COc1c2occc2cc2ccc(=O)oc12 | inactive |
| CN(C)c1ccc2nc3ccc(=[N+](C)C)cc-3sc2c1 | 3.98 µM (active) |
| CCc1nc(N)nc(N)c1-c1ccc(Cl)cc1 | inactive |
| CC(=O)Nc1ccc(O)cc1 | inactive |
| CCCc1cc(=O)[nH]c(=S)[nH]1 | inactive |
| Cc1cc(O)c2c(c1)C(=O)c1cc(O)cc(O)c1C2=O | inactive |
| CCCCC(CC)COC(=O)C(C#N)=C(c1ccccc1)c1ccccc1 (stereo not drawn) | inactive |
| Cc1ccc(C)c(OCCCC(C)(C)C(=O)O)c1 | inactive |
